# In PubChem BioAssay (NCI):
# About 83,000 compounds went through this panel and 20% of them were active in at least one assay; those are over-represented in the sample as a whole.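 Values shown are percent growth following 48 h exposure of cells in 96-well plates to a single concentration of compound; below 10 was considered active.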 Unmarked numbers belong to inactive results. The source made the active and inactive calls.
# Tests used:
# Experiment in all cases: NCI-60 one-dose screen, 48 h (100 = growth as untreated, 0 = no growth, -100 = all killed)
# Conditions in all cases: 10 µM
# DU-145 prostate = tested on: DU-145 prostate
# K-562 leukemia = tested on: K-562 leukemia
# MALME-3M melanoma = tested on: MALME-3M melanoma
# MDA-MB-231 breast = tested on: MDA-MB-231 breast
# RXF 393 renal = tested on: RXF 393 renal
# SF-268 CNS = tested on: SF-268 CNS
# SF-295 CNS = tested on: SF-295 CNS
# SF-539 CNS = tested on: SF-539 CNS
# UACC-257 melanoma = tested on: UACC-257 melanoma
# M14 melanoma = tested on: M14 melanoma
# HCT-15 colon = tested on: HCT-15 colon
# HT29 colon = tested on: HT29 colon
# SNB-75 CNS = tested on: SNB-75 CNS
# SNB-19 CNS = tested on: SNB-19 CNS
# U251 CNS = tested on: U251 CNS
# PC-3 prostate = tested on: PC-3 prostate
# SK-MEL-5 melanoma = tested on: SK-MEL-5 melanoma
# UACC-62 melanoma = tested on: UACC-62 melanoma
# LOX IMVI melanoma = tested on: LOX IMVI melanoma
# SK-MEL-28 melanoma = tested on: SK-MEL-28 melanoma
Compound,growth (DU-145 prostate),growth (K-562 leukemia),growth (MALME-3M melanoma),growth (MDA-MB-231 breast),growth (RXF 393 renal),growth (SF-268 CNS),growth (SF-295 CNS),growth (SF-539 CNS),growth (UACC-257 melanoma),growth (M14 melanoma),growth (HCT-15 colon),growth (HT29 colon),growth (SNB-75 CNS),growth (SNB-19 CNS),growth (U251 CNS),growth (PC-3 prostate),growth (SK-MEL-5 melanoma),growth (UACC-62 melanoma),growth (LOX IMVI melanoma),growth (SK-MEL-28 melanoma)
CC(=O)Nc1ccc(CC[C@H]2CCC/C=C/[C@@H]3C[C@H](O)C[C@H]3[C@H](O)/C=C/C(=O)O2)cc1,22.9%,15.3%,-7.38% (active),-88.4% (active),-32.1% (active),13.8%,16.9%,25.3%,-3.78% (active),9.87% (active),9.69% (active),-26.2% (active),30.3%,25.9%,15.2%,18.9%,-88.6% (active),18.7%,-64.9% (active),–
COc1ccc(-c2n[nH]nc2-c2cc(OC)c(OC)c(OC)c2)cc1,-14.1% (active),8.16% (active),37.3%,14.8%,33.3%,9.64% (active),13.7%,10.3%,69.1%,12.2%,25.8%,4.38% (active),50.1%,58.3%,1.61% (active),23.4%,-53.9% (active),38.4%,9.46% (active),–
COc1cc(/C=C/c2cc(/C=C/c3ccc(O)c(OC)c3)[nH]c(=O)n2)ccc1O,80.4%,42%,53.6%,54.2%,23.7%,48.2%,92.8%,69%,62.5%,75.5%,81.8%,-6.41% (active),44.3%,82.6%,55.6%,61%,70.7%,63.3%,49%,–
O=C1/C=C/[C@@H](O)[C@@H]2C[C@@H](O)C[C@H]2/C=C/CCC[C@H](CCc2ccc(NC(=S)Nc3ccc4c(c3)C(=O)OC43c4ccc(O)cc4Oc4cc(O)ccc43)cc2)O1,17.4%,13.5%,-1.26% (active),-88.7% (active),-30.2% (active),12.8%,22.2%,29.4%,0.525% (active),10.9%,3.98% (active),1.54% (active),48.9%,34.1%,20%,23.3%,-87.2% (active),16.3%,-51.4% (active),9.95% (active)
Nc1nc(-c2ccc(Cl)cc2)cc(-c2cc3ccccc3oc2=O)n1,106%,114%,80%,93.9%,112%,104%,89.1%,117%,132%,95.3%,102%,93.5%,68.4%,94%,99.4%,97.8%,91.2%,92.5%,92.8%,–
COc1ccc(-c2onc(N)c2-c2cc(OC)c3c(c2)OCO3)cc1,29.3%,13%,29.5%,56.7%,24.8%,50.1%,14.3%,20.1%,47.5%,-0.971% (active),23.9%,7% (active),17.7%,52.8%,18.6%,61.4%,1.27% (active),42.7%,34.7%,47.4%
Clc1nc2ccc(Br)cc2cc1-c1nc2ccccc2[nH]1,99.4%,86.1%,97.2%,64.6%,10.6%,59.3%,86.7%,107%,102%,105%,92.3%,106%,42.4%,91%,81%,39.6%,84.7%,90.9%,69.5%,–
CN(C)CCCOc1ccc(NC2=C(Cl)C(=O)C(Nc3ccc(OCCCN(C)C)cc3)=C(Cl)C2=O)cc1,-95.8% (active),-11.7% (active),-71.7% (active),-80.2% (active),-97.9% (active),-51.2% (active),-22.8% (active),-87.9% (active),-88.2% (active),-71.8% (active),-82% (active),-54.1% (active),-77.9% (active),-48.6% (active),-91.2% (active),-7.37% (active),-96.6% (active),-74.9% (active),-80.5% (active),39.4%
